According to PubChem BioAssay AID624126 (The Scripps Research Institute Molecular Screening Center, 2012):
The campaign covered roughly 360,000 compounds. About 1,400 (0.39%) were called active. For the sample, actives were picked, then their nearest neighbours and some compounds at random. Unmarked numbers belong to inactive results.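 Rule for the calls: active = activation above its plate's cutoff, the mean activation of sample wells plus 3 SD; inactive = the rest.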

What follows are compounds tested against Muscarinic acetylcholine receptor M4 (Homo sapiens) (UniProt P08173) (assay: human M4 muscarinic receptor positive allosteric modulators, primary screen, CHO-K1 cells, Fluo-8 calcium fluorescence (AID 624126)). Settings: CHO-K1 hM4/Gqi5, Fluo-8 calcium fluorescence, ACh EC20; at 3 µM; stronger effect = higher value; 0% = ACh EC20, 100% = maximal ACh.
Muscarinic acetylcholine receptor M4 (Homo sapiens), sequence (P08173 whole entry, looked up): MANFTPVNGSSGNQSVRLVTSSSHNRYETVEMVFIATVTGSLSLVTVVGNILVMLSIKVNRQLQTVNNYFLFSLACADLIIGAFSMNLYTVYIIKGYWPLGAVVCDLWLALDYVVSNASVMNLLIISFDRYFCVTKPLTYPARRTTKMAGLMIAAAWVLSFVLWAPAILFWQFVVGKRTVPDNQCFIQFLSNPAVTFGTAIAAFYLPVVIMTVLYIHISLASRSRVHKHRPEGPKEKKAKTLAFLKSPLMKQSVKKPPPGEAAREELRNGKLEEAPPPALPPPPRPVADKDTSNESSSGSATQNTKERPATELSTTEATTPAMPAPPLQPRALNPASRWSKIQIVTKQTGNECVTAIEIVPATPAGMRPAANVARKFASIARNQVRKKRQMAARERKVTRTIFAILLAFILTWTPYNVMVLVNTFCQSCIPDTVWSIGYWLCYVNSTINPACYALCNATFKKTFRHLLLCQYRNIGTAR

First: Cc1cc(C)c(S(=O)(=O)NCCCN2CCOCC2)cc1Br
Second: Cc1cc(=O)oc2c(C)c(OCC(=O)NCCN3CCOCC3)ccc12
The activation of the first is lower: -4.24% for the first, -1.9% for the second.

Going from `O=C(CN1CCCC1)Nc1sc2c(c1C(=O)Nc1ccccc1)CCCC2` to `Cc1ccccc1NC(=O)NC1(C(=O)N2CCCC2)CCCCC1`, the activation rises from 0.04% to 9.77%.

Going from `COc1cccc(CN(C)CC(=O)Nc2sc3c(c2C#N)CCC3)c1` to `COCCn1c(SCC(=O)Nc2ccc3c(c2)CCC3)nc2ccccc2c1=O`, the activation rises from -0.97% to -0.72%.

First: COCc1c(C(=O)OCc2c(C)noc2C)oc2ccccc12
Second: Cc1ccc(C)c(NC(=O)NNC(=O)c2ccc3ccccc3c2O)c1
The activation of the first is lower: -3.78% for the first, 12.9% for the second.

Compared with `CCCCCN(C(=O)CCC(=O)OCC(=O)NC1CCC(C)CC1)c1c(N)n(CCCC)c(=O)[nH]c1=O` (stereo not given), `CC(C)Cn1c(N)c(C(=O)COC(=O)CN2C(=O)C3CC=CCC3C2=O)c(=O)n(C)c1=O` (stereo not given) is lower in activation: 9.55% for the first, -2.93% for the second.

Going from `CN(CCc1ccccc1)C(=O)c1cccc(NC(=O)Cc2cccc(NC(=O)C3CCCN(C(=O)C4CCC4)C3)c2)c1` (stereo not given) to `CN(CC(=O)Nc1c(Cl)cccc1Cl)C(=O)c1ccncc1`, the activation rises from -5.03% to 0.17%.

First: O=C(c1cnccn1)N1CCN(S(=O)(=O)c2cccc(Cl)c2)CC1
Second: Cc1cc(C)c(C)c(S(=O)(=O)N2CCN(C(=O)c3ccc4c(=O)n5c(nc4c3)CCC5)CC2)c1C
The activation of the first is higher: 1.28% for the first, -1.12% for the second.

Compared with `Cc1ccc(Cn2c(=N)c(S(=O)(=O)c3ccc(C)cc3)cc3c(=O)n4ccccc4nc32)cc1`, `CC(C)(C(=O)N1CCC1(C)C(=O)NS(=O)(=O)c1ccc(Br)cc1)c1ccccc1` (stereo not given) is lower in activation: 3.3% for the first, 1.17% for the second.

Going from `O=C(Nc1cc(F)ccc1F)c1ccc2c(=O)n3c(nc2c1)CCC3` to `CC(C)c1nc(CNC(=O)CC2C(=O)NCCN2Cc2cccc(F)c2F)cs1` (stereo not given), the activation falls from 3.59% to -2.59%.

First: CCN(CC(=O)NCc1cccs1)C(=O)c1ccccc1F
Second: CCOc1ccc(/C=C/C(=O)N(CC)CC(=O)NCc2cccs2)cc1OC
The activation of the first is higher: 0.45% for the first, -5.1% for the second.

First: Cc1c(C(=O)c2cccc([N+](=O)[O-])c2)c2ccccn2c1CCC#N
Second: Cc1cc(=O)oc2c(C(=O)c3ccccc3)c(OCC(N)=O)ccc12
The activation of the first is lower: -5.93% for the first, -2.31% for the second.

Going from `CN1CCN(c2cc3c(cc2F)c(=O)c(C(=O)O)cn3CCF)CC1` to `O=C(O)C1CCCN1S(=O)(=O)c1ccc2c(c1)CCC2` (stereo not given), the activation falls from 8.31% to -5.21%.

First: CCCC(C)c1nnc(NC(=O)C2CC(=O)N(c3ccc(OCC)cc3)C2)s1 (stereo not given)
Second: COc1ccc(N2CC(C(=O)N[C@@H](C)C(=O)N3CCCCC3)CC2=O)cc1 (stereo not given in full)
The activation of the first is higher: 0.96% for the first, -1.42% for the second.

Compared with `COc1ccc(-c2ccc3c(c2)C2CC3CCN2CCC#N)cc1` (stereo not given), `COc1ccc(/C(N)=N/OC(=O)CCCc2ccccc2)cc1` is higher in activation: -4.51% for the first, 1.71% for the second.

Going from `N/C(=N\OC(=O)CCc1ccccc1)c1ccc(Cl)cc1` to `O=C(Cn1nc(CNc2ccc(Cl)cc2)[n+]2c1CCCCC2)c1ccc(Cl)cc1`, the activation falls from 12.9% to -0.75%.

Going from `Cc1nnc(SC(C(=O)Nc2cc(Cl)cc(Cl)c2)c2ccccc2)[nH]c1=O` (stereo not given) to `CCc1ccccc1OCC(=O)Nc1nnc(C2CC2)s1`, the activation rises from -2.22% to 2.68%.

First: O=C(Nc1c(Cl)cccc1Cl)C1CCC1
Second: CCc1cc(C(=O)Nc2nnc(C3CC3)s2)sc1C
The activation of the first is higher: 11.8% for the first, 6.5% for the second.

Compared with `COC(=O)c1c(NC(=O)COc2ccc(Cl)cc2Cl)sc2c1CC(C)(C)NC2(C)C`, `CCCCOc1ccc(CON(C(C)=O)C(C)=O)cc1Cl` is lower in activation: 14.6% for the first, -9.39% for the second.

Going from `CCOc1ccccc1C1NC(=O)NC(C)=C1C(=O)OCc1ccco1` (stereo not given) to `Cn1cnc2c1c(=O)n(Cc1ccccc1C#N)c(=O)n2C`, the activation rises from -5.48% to 1.16%.

First: Cc1ccc(C2=CSC3=NS(=O)(=O)CCN23)cc1C
Second: COc1ccc2c(C)cc3nnnn3c2c1
The activation of the first is higher: 5.85% for the first, 5% for the second.

First: CCNC(=O)CCc1nc(-c2ccc(C(C)(C)C)cc2)no1
Second: Cc1ccc(SCC2=NNC(=O)C2)cc1
The activation of the first is higher: 1.74% for the first, -0.52% for the second.

Going from `CCCc1cc(=O)[nH]c(SCC(=O)N2C(C)CCCC2C)n1` (stereo not given) to `Cc1cc(=O)[nH]c(Nc2cccc(Br)c2)n1`, the activation falls from 2.48% to -7.26%.

Compared with `C[n+]1cccc(C(=O)O)c1`, `O=C(Cc1ccc(S(=O)(=O)N2CCOCC2)s1)Nc1ccc(Br)c(C(F)(F)F)c1` is lower in activation: -3.7% for the first, -10.2% for the second.

Going from `Cc1ccc(C)c(NC2=NCC(=O)N2c2ccc3c(c2)OCCO3)c1` to `O=C(C(NS(=O)(=O)c1cccc2nsnc12)c1ccccc1)N1CCN(c2ccccn2)CC1` (stereo not given), the activation falls from -2.16% to -11.9%.

For `CCN1CCN(CC(=O)Nc2sc3c(c2C#N)CCC3)CC1`, the activation was 17.1% (active).
In the case of `O=C(OC12CC3CC(CC(C3)C1)C2)c1ccc(NCc2cc(O)ccc2O)cc1`, the activation is reported as 15.5% (active).
In the case of `CC1CCN(C(=O)c2ccc3c(=O)n4c(nc3c2)CCCCC4)CC1`, the activation is reported as 14.7% (active).
`CCN(CC(=O)NCc1cccs1)C(=O)/C=C/c1ccc(C)cc1` was tested, and the activation was 23.5% (active).
For `CCOc1ccc(NC(=O)[C@H](C)NC(=O)C2CC(=O)N(c3ccc(OC)cc3)C2)cc1` (stereo not given in full), the activation was 17.5% (active).
In the case of `N/C(=N\OC(=O)CCc1ccccc1)c1cccnc1`, the activation is reported as 24.5% (active).
For `NC(=S)Nc1c(Cl)cccc1Cl`, the activation was 43.9% (active).
With `CCCOc1ccc(C2=CSC3=NCCN23)cc1Cl` the activation was 15.8% (active).
In the case of `CCCc1cc(=O)[nH]c(SCC(=O)c2c(N)n(CC(C)C)c(=O)n(C)c2=O)n1`, the activation is reported as 25.4% (active).
For `CC(=O)c1c(OCC(=O)N(C)C2CCCCC2)ccc2c(C)cc(=O)oc12`, the activation was 21.7% (active).
`Cc1cc(=O)[nH]c(N/N=C/c2ccc3c(c2)OCCO3)n1` was tested, and the activation was 31.5% (active).
With `O=C(Nc1nnc(C2CC2)s1)c1ccccn1` the activation was 28.3% (active).
